The source of these data is the supplement of paper PMC6555819.

For the assay, the system named is VDR:RXRa (NR concentration 270 nM, RXRa partner concentration 90 nM). In words: PBM binding z-score (relative to random genomic background probes); higher = stronger binding; sequences stand for … in GC…GCGATTGACAGCGTAGAATGAAGG
The method, then:
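Protein-binding microarray (Agilent 4x180K custom design, double-stranded 60-nt probes: 5' GC cap, 34-nt variable region, 24-nt constant primer region; full probe sequence given). Purified or IVT nuclear receptor:RXRα heterodimers (3:1 NR:RXRα, mostly 270:90 nM) or homodimers were incubated for 1 h in PBS with 2% milk and no ligand, then detected with Alexa488 antibodies. Fluorescence from o1-orientation probes (~5 replicates averaged) was converted to z-scores against 500 random hg19 background probes. Variable regions are seed direct-repeat (DR0–DR5) sites, all their single-nucleotide variants and half-site ablations.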
ATCTCTAGGTAAAGATAGTTCACTGAATGCAAAT yielded a PBM binding z-score of 1.37.

In the case of CCTAGCAGGCCAGGGTCTCTCAAGCATTTCGCTT, the PBM binding z-score was -0.712.

GCTGCTAGGTCAACAGATGGTCAGCTAAAGCTCG: the PBM binding z-score is 1.11.

For the sequence AGTCAAAGTTCATCTAGGTAACGCAAGATATGCT, the PBM binding z-score turned out to be 4.91.

For TCTTGTAGATCAAGCAGGTTAAGAAAGCCTGAGT, the PBM binding z-score amounted to 0.61.

Sequence CGAACTACGTCAGAACAGGACAGTGAAGGATGAT gave a PBM binding z-score of -0.451.

As to CGAACTAGGTCAGAACAGGACAGAGAAGGATGAT, the PBM binding z-score was found to be 0.496.

CCTGCTAGGTCCATGGTCAGCTAAAGCAGCTCGC had a PBM binding z-score of -0.591.

TAGCCTCGGTCAGATCGGGCCAGTATACGCTATA showed a PBM binding z-score of -0.637.

On to GCTGCTAGGTCAACTGATGGTCAGCAAAAGCTCG, for which the PBM binding z-score was found to be 1.69.

For ACTAGCAGGCCAAGTTTGGGTCAATCAAACAAAG, the PBM binding z-score turned out to be 0.502.

As for CGTCCAAGGTCATAGAAGGTCAGTGAAGACAGAT, the PBM binding z-score amounted to 6.34.

In turn, TGGCCTAGGTCATTGGGCCAGTATAGTACGCATC came in with a PBM binding z-score of 1.87.

With TAGCCTAGGACATGGGCCAGTATACCACGCGAAC, the PBM binding z-score is -0.512.

Turning to TCGACTAGGTTACCAATGGGGCATTCAGCTTTCT, the PBM binding z-score is 0.439.

ATAGACAGGTGAGTGAAGGTAACTCAGCTGGACG came in with a PBM binding z-score of 0.0461.

In the case of CCAGACAGGTGAAAGTTAACTCAGTCTGGTACGC, the PBM binding z-score is 0.0177.

CAAACTAGGCCACGAAAGGTCAAAGTCGAATGAC registered a PBM binding z-score of 4.9.

Regarding TCATATGGGTAATACAGGTGAAAGTCGGCATCTA, the PBM binding z-score amounted to 0.677.

CCTCGCAGGCCAATCTGGGTCACTCAAGGCTTGA had a PBM binding z-score of 0.596.

Take CCTTACCGGTCACTGACAGGTTATAGCATTTGGA: the PBM binding z-score was 0.869.

CGCGAAAGGTCGTGCTCAGGTGAGTATACCAAAC came in with a PBM binding z-score of 3.57.

As to CCGAGTAGGTTATGGGGCATTCCGGCAACGGTGA, the PBM binding z-score is -0.216.

With CAAACTAAGTCACCGGAAGGTCAAAGTCCGCATG, the PBM binding z-score amounted to 3.59.

GGAACGAGGGGAAAGTTGATAGCATCTGTCGACG showed a PBM binding z-score of -0.259.

In turn, ATCTCTAGGTAAAGATAGTTCAGTGAGTGCAAAT showed a PBM binding z-score of 5.05.

In turn, CCTAGTTGGTCAAGGTCACCCACGCTATAGGTAC yielded a PBM binding z-score of 4.

For the sequence ACTAGCAGGCCAAGGGTCACTCTAGATTAGTCCG, the PBM binding z-score was determined as 2.58.

TTACCAAGGTGAAAGGACGTTGATGCACGCCTTG had a PBM binding z-score of 0.0674.

For GATACAGGGTCAGCTAGAGGACAGAGTATGGAAA, the PBM binding z-score was determined as 3.75.

CGAACTAGGTCATCCATGACAGTGAATACATTGA returned a PBM binding z-score of 2.45.

Regarding ATCGAAAGGTGGAAGGTGAGTATACCCACCCGAA, the PBM binding z-score worked out at 0.0525.

Turning to GATACAGGGTCAGCTAGAGGCCCGAGTATGGAAA, the PBM binding z-score came to 2.11.

For ACTAATAGTTGAGACGAGGGCAACCGATAGGTTG, the PBM binding z-score was 1.27.

Take GCATATAGGTAATACAAGGTGAAGGTCCGATTGT: the PBM binding z-score was found to be 0.155.

As to ATCGAAGGGTCGAGGTGAGTATAGAGAAAGGGAA, the PBM binding z-score is 1.37.

Sequence TCATAGAGGTAAAAGGTGAAAGTCGGTGTGGTAA yielded a PBM binding z-score of 1.48.

With AGTATGAGGTTACCAAAGATCAGGGAAACGCTTG, the PBM binding z-score was determined as 1.41.

Turning to CCTTACGGTTCAAGGTTATAGCACGGGTGGTACG, the PBM binding z-score worked out at 2.72.

In turn, ACTAGCAGGTCAAGTTTGGGTCACTCAAACAAAG gave a PBM binding z-score of 4.68.
